SMILES strings stand for the structures. In all, about 300,000 compounds went through this assay and about 37,000 (12%) were called active. This is one part of a sample in which actives are shown more often than they occur. Rule as the data show it: active = max response mostly above about 13% (no sharp cut-off); inactive = mostly below about 14%.

A short description of this assay: Cycloheximide Counterscreen for Small Molecule Inhibitors of Shiga Toxin. Also: read at 38.3 µM for the half of the compounds with a filed dose; 0% is about no effect. Particulars: cell reporter, cycloheximide protein synthesis inhibition counterscreen; stronger effect = higher value. For orientation: A counterscreen serves to expose hits that act by an unwanted route or on another target.
As to `C#CC(CCN1CCCCC1)(OC)c1ccccc1` (configuration not stated), the max response is -1.93% (inactive).
With `CC(=O)Nc1c2c(nn1-c1cccc(C)c1)CSC2`, the max response is 8.26% (inactive).
Regarding `CCOC(=O)c1cn(Cc2cccc(C)c2)nn1`, the max response is -0.759% (inactive).
Then `COC(=O)Cc1ccc(Oc2ncc(C(F)(F)F)cc2Cl)cc1`, with 10.3% (inactive); and `Cc1nc([N+](=O)[O-])cn1CC(=O)Nc1ccc2c(c1)OCO2`, with -2.41% (inactive); and `COCCCNC(=O)Cc1ccc(-n2c(C)nc3cccnc32)cc1`, with -1.61% (inactive).
To `CCCCn1nc(C(=O)N2CCc3ccccc32)c2ccccc2c1=O` belongs 1.07% (inactive).
To `CCOC(=O)c1ccc(NC(=O)Cn2cnc3cc(C)c(C)cc32)cc1` belongs 6.04% (inactive).
As for `COc1ccc(N(C(=O)CNC(=O)c2ccco2)C(C(=O)NCC2CCCO2)c2ccccc2)cc1Cl` (configuration not stated), the max response is -3.36% (inactive).
In the case of `CN(C)/C=C(\C=[N+](C)C)c1[nH]ncc1[N+](=O)[O-]`, the max response was -6.11% (inactive).
To `O=C(NCCCN1CCCCC1)C1CCCN(c2ncnc3c2nc2n3CCCCC2)C1` (configuration not stated) belongs -1.32% (inactive); to `Cc1n[nH]c(=O)c2c1nnn2Cc1ccc(F)cc1`, -2.69% (inactive).
Then `O=C(COc1ccc(Cl)cc1)NCc1nnc(SCC(=O)NCC2CCCO2)o1` (configuration not stated), with 1.5% (inactive).
To `CSc1ccc(CCNC(=O)CS(=O)(=O)Cc2nc(-c3ccccc3F)oc2C)cc1` belongs -3.5% (inactive); to `Oc1ccc(-c2nncn2-c2ccccc2)cc1`, 1.52% (inactive).
Turning to `Cc1ccc(S(=O)(=O)N(CC(=O)NCc2ccco2)c2ccccc2C)cc1`, the max response was -4.61% (inactive).
As to `CCOc1ccc(C(=O)Nc2cc(OC)ccc2OC)cc1`, the max response was -3.82% (inactive).
Take `Cc1cc(S(=O)(=O)NC2CCCCC2)ccc1OCC(=O)NCc1cccnc1`: the max response was -2.89% (inactive).
As to `O=S(=O)(NCC1OCCc2ccccc21)c1ccccc1` (configuration not stated), the max response is 1.35% (inactive).
To `COc1ccc(CNC(=O)C(C)NCc2ccccc2Cl)cc1` (configuration not stated) belongs -2.73% (inactive); to `O=C1/C(=C/c2ccc(F)cc2)SC(=S)N1CCCC(=O)N1CCCCC1CCO` (configuration not stated), 0.37% (inactive); to `O=C(CSc1nc2ccc(Nc3nc(N4CCOCC4)nc(N4CCOCC4)n3)cc2s1)NCc1ccco1`, -3.23% (inactive).
Then `Cc1cccc(NC(=O)c2cccnc2Cl)n1`, with 24.1% (active); and `O=C(N/N=C/c1cc([N+](=O)[O-])ccc1O)/C(=C\c1cccs1)NC(=O)c1ccccc1`, with -1.19% (inactive); and `CCc1cc(-c2nnc(SCC(=O)NC3CC3)n2C)cs1`, with 5.72% (inactive).
Then `Cc1cccc(OC(=O)c2sc3ncn(C)c(=O)c3c2C)c1`, with 32.8% (active).
For the compound `COc1ccc(CCNC(=O)C(=O)Nc2ccc3nc4n(c(=O)c3c2)CCCCC4)cc1OC`, the max response was -0.998% (inactive).
As for `COc1ccccc1-n1c(=S)[nH]c2c(sc(=S)n2-c2ccc(C)cc2C)c1=O`, the max response was 5.32% (inactive).
Then `CCCCn1c(N)c(N(CCOC)C(=O)c2oc3ccc(OC)cc3c2C)c(=O)[nH]c1=O`, with -2.73% (inactive).
Then `Cn1c(SCC(=O)N2CCCC2)nnc1-c1cccs1`, with 11.6% (inactive).
To `CCOC(=O)Cc1csc(NC(=O)Nc2ccccc2)n1` belongs 21.8% (active); to `COc1ccc(S(=O)(=O)/N=C2\C=C(NS(=O)(=O)c3ccccc3)C(=O)c3ccccc32)cc1`, 13.7% (inactive); to `O=C(CSc1nnc2ccc(-c3ccncc3)nn12)N1CCCCC1`, -4.64% (inactive).
`O=C(NC(=O)c1ccccc1N1CCCCC1)Nc1ccc(Br)cc1`: the max response is -3.48% (inactive).
`Cc1cccc(NC(=O)C2CCN(C(=O)NC3CCCCC3)CC2)c1`: the max response is -6.02% (inactive).
Then `Cc1ccnc2nc(C(=O)Nc3nnc(-c4ccccc4)o3)nn12`, with 23.5% (active).
To `COc1cc2c(cc1OC)CC1(CCCCC1)N=C2` belongs -2.87% (inactive); to `O=C(Nc1ccccc1C(=O)O)c1cc(S(=O)(=O)N2CCCCC2)cs1`, -3.51% (inactive); to `Cc1ccc(OC(=O)c2c(C)nn(-c3ccccc3)c2C)cc1`, 47.6% (active).
To `CC(C)(C)SCCNC(=O)c1cccc([N+](=O)[O-])c1` belongs 19.6% (active).
On to `COCCNC(=O)CN(Cc1ccco1)C(=O)CCC(=O)Nc1nccs1`, for which the max response is -7.71% (inactive).
Consider `CCCc1cc(=O)oc2c(C)c(OCC(=O)N3CCC(C(=O)O)CC3)ccc12`, for which the max response is -2.94% (inactive).
To `CCc1ccc(-c2nc(SCC(=O)NC3CCCC3)n[nH]2)cc1` belongs 18.2% (active).
For the compound `NC(=O)Cn1cc(/C=N\NS(=O)(=O)c2ccccc2)c2ccccc21`, the max response was -1.04% (inactive).
Then `COC(=O)c1ccc2ccccc2c1OC1OC(CO)C(O)C(O)C1NC(C)=O` (configuration not stated), with 0.801% (inactive).
`S=c1nc2ccccc2c2nc(-c3cccnc3)[nH]n12`: the max response is -3.11% (inactive).
Regarding `Cc1ccc(CCCOC(=O)C[N+]2(C)CCCC2)cc1`, the max response is -2.71% (inactive).
To `CC(C)C[C@@H](CO)N1CCN(Cc2ccc(O)cc2)CCC1=O` belongs -1.97% (inactive); to `CC(=O)Cc1nsc(NC(=O)c2csc3c2CCCC3)n1`, 16.6% (active).
Regarding `NC(=S)N/N=C/c1ccc([N+](=O)[O-])cc1`, the max response is 2.05% (inactive).
For the compound `O=C(NCc1ccccc1)c1ccc(S(=O)(=O)Nc2cccc(C(F)(F)F)c2)cc1`, the max response is 2.15% (inactive).
As to `Cc1cccnc1NC(=O)CSc1nnc(COc2ccc(C(C)C)cc2)n1C`, the max response is -8.69% (inactive).
To `COc1ccc(C(=O)Nc2ccc(C3(C#N)CCCC3)cc2)cc1OC` belongs 20.7% (active); to `CC(C)c1cc(C(N)=O)c(NC(=O)c2cccc(COc3ccc(Br)cc3)c2)s1`, 142% (active); to `CC1CCN(CC(=O)c2c[nH]c3ccccc23)CC1`, 22.4% (inactive).
To `CCOC(=O)C1CCN(Cc2c(C(=O)N3CCOCC3)nc3c(C)cccn23)CC1` belongs -0.834% (inactive); to `Cn1c(SCc2ccc(F)cc2)nnc1-c1ccncc1`, 10.5% (inactive); to `COc1ccccc1C(=O)Nc1nc2nc(-c3ccccc3)cc(=O)n2[nH]1`, 9.7% (inactive).
Consider `C=CCN(CC=C)S(=O)(=O)c1ccc(C(=O)Nc2sc3c(c2C(N)=O)CCCCC3)cc1`, for which the max response is 3.07% (inactive).
In the case of `COc1ccc(C(=O)Nc2ccc(-n3nncc3C(C)(C)C)cc2)cc1`, the max response is 48% (active).
Then `Cc1ccc(OS(=O)(=O)c2ccc(-c3csc(C)n3)s2)c(C)c1`, with 1.06% (inactive); and `COc1ccc(-c2cc(C(F)(F)F)nc(SCC(=O)Nc3ccc4c(c3)OCO4)n2)cc1OC`, with 0.778% (inactive).
To `Cc1nnc(NCCO)c2ccccc12` belongs 4.14% (inactive); to `C=C(Br)Cn1c(CCCC)nc2ccccc21`, 3.99% (inactive).
Then `CC(C)OC(=O)c1sc2nc3c(cc2c1N)C(=O)CCC3`, with 19.5% (active); and `CC(=O)Nc1ccc(NC(=O)CN2C(=O)COc3ccc(S(=O)(=O)N4CCCCC4)cc32)cc1`, with -11.2% (inactive); and `C=CCN1C(=O)C(O)(CC(=O)c2ccc(Cl)cc2)c2ccccc21` (configuration not stated), with -1.68% (inactive).
Regarding `NNc1nc2c(Cl)cccc2s1`, the max response is 53.2% (active).
Consider `CCCNC(=O)NCc1ccc(N2CCCC2=O)cc1`, for which the max response was -2.06% (inactive).
For `CCN(CC)c1ccc(C(=O)OCC(=O)c2ccco2)cc1`, the max response was 7.36% (inactive).
As to `CCc1ccc(CN(C)C(=O)C2CCC(=O)N(Cc3cccc(OC)c3)C2)nc1` (configuration not stated), the max response is 4.36% (inactive).
Then `CCOC(=O)N1CCC(NC(=O)c2cnn3ccccc23)CC1`, with -4.51% (inactive); and `Cc1oc2c(C)c3oc(=O)c(CC(=O)N[C@@H](CC(C)C)C(=O)N[C@@H](Cc4ccccc4)C(=O)O)c(C)c3cc2c1C`, with -3.89% (inactive); and `Clc1ccc(-c2cc(COc3ccccc3)no2)cc1Cl`, with -2.19% (inactive).
Regarding `CCc1cccc(NC(=O)CCNS(=O)(=O)c2cccc3nonc23)c1`, the max response was -2.33% (inactive).
To `OC(CNCc1ccc(Cl)c(Cl)c1)c1ccccc1` (configuration not stated) belongs 9.74% (inactive); to `CC(=O)N1c2ccc(S(=O)(=O)N3CCC(C(=O)N4CCN(c5ccccc5)CC4)CC3)cc2CC1C` (configuration not stated), -2.01% (inactive); to `Cn1ccc(=Nc2ccc(NC(=O)c3ccc(N=c4ccn(C)c5ccc([N+](=O)[O-])cc45)cc3)cc2)cc1`, -1.72% (inactive).
As for `Cc1cc(NC(=O)CSc2nc3ccccc3n2CC(C)C)no1`, the max response is 16.2% (inactive).
To `Cc1cc(Cl)ccc1OCCCC(=O)NCc1ccncc1` belongs 2.81% (inactive); to `CC1CCCC(NC(=O)CN2CCN(Cc3ccc(Cl)cc3)C2=O)C1C` (configuration not stated), -4.51% (inactive); to `CCOc1ccccc1NC(=O)CCc1nnc2ccc(NCc3ccco3)nn12`, 2.03% (inactive).
To `COc1ccc(CC(=O)Nc2sc(Cc3ccccc3)c(C)c2C(N)=O)cc1` belongs -4.58% (inactive).
In the case of `O=C(Nc1ccc(Cl)c(Cl)c1)N1CC=C(c2ccccc2)CC1`, the max response was 4.38% (inactive).
As to `Cc1cc(C(=O)N/N=C\C(Br)=C\c2ccccc2)c(C)o1`, the max response is 32.4% (active).
On to `O=C(Nc1ccc(F)cc1)c1cc2c(s1)CCCC2`, for which the max response is 34.8% (active).
Regarding `CC(C)(C)NC(=O)NCc1ccco1`, the max response is -1.96% (inactive).
For the compound `Cc1cc(=O)oc2cc(OC(C)C(=O)NCCc3ccc(S(N)(=O)=O)cc3)ccc12` (configuration not stated), the max response was -2.25% (inactive).
To `CCOc1ccc(/C=N/NC(=O)C(C)Sc2ccccn2)cc1OCC` (configuration not stated) belongs -2.71% (inactive); to `O=C(COc1ccccc1)Nc1ccc(C(=O)N2CCCC2)cc1`, 37.5% (inactive); to `CC(C)(C)c1cc[n+](-c2[nH]c(=O)sc2/C=N/N=C(\[O-])c2ccccc2)cc1`, 25.7% (active).
On to `CN(C)c1nc(=Nc2cccc(Cl)c2)ss1`, for which the max response was 24.1% (active).

The record behind these values is PubChem BioAssay AID2314 (National Center for Advancing Translational Sciences (NCATS), 2010).
